# Assay results as given in PubChem BioAssay (Tox21).
# Several values for one entry are separate records, joined by “and”; a condition that tells them apart may be missing. Identical values can stand only once. Records with an inconclusive call do not appear. Entries that show only a call come without a potency. Some structures have more than one record in an assay (separate samples or runs), and their calls can disagree. Activity calls are given as the source filed them. Unless noted, the call rests on the fitted dose curve; in most records, active means well fitted curve in the direction sought with a large enough effect in the repeat runs; inconclusive means weak or mixed curves; inactive means no such curve, though single readings can be large; an effect the other way counts as inactive or inconclusive.
# Legend:
# [1] = qHTS assay to identify small molecule antagonists of the vitamin D receptor (VDR) signaling pathway - cell viability counter screen (AID 743225); further: nearly all actives have a fitted effect of over 50% in size; further: potency means the concentration at half of the fitted maximal effect
# How it was run: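 Parallel cytotoxicity test: VDR-UAS-bla HEK 293T, 3 nM (final) 1-alpha,25-dihydroxyvitamin D3 with test compound, 16 h, 37C. Endpoint is CellTiter-Glo luminescence in the same wells.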
# [2] = qHTS assay to identify small molecule agonists of the NFkB signaling pathway - cell viability counter screen (AID 1159515; calls by dose curve; further: nearly all actives have a fitted effect of over 55% in size; further: potency means the concentration at half of the fitted maximal effect)
# How it was run: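 Plate 2,000 NFkB-bla ME-180 cells/well; incubate overnight. Add compounds, 5 hr at 37 C. Add FRET substrate, 1.5 hr RT. Add CellTiter-Glo, 30 min RT; read luminescence.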
# [3] = qHTS assay to identify small molecule agonists of the endoplasmic reticulum stress response signaling pathway (AID 1159516; active means well fitted activation curve with a large enough effect in the signal ratio in the repeat runs, not every such curve was filed as active; the % refers to the signal ratio)
# How it was run: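 Beta-lactamase expression from the ER stress response element in HeLa reporter cells is quantified with the LiveBLAzer B/G FRET substrate, read at 405 nm excitation after 2 hr at room temperature, following 5 hr compound treatment at 37 C.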
# [4] = qHTS assay to identify small molecule agonists of the endoplasmic reticulum stress response signaling pathway - cell viability counter screen (AID 1159517; calls by dose curve; further: nearly all actives have a fitted effect of over 50% in size; further: potency means the concentration at half of the fitted maximal effect)
# How it was run: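 Cytotoxicity of test compounds toward ESRE-bla HeLa cells was assessed after 5 hr exposure. The luminescent CellTiter-Glo signal was measured 30 min after reagent addition.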
# [5] = qHTS assay to identify small molecule antagonists of the retinoid-related orphan receptor gamma (ROR-gamma) signaling pathway - cell viability counter screen (AID 1159520); further: nearly all actives have a fitted effect of over 50% in size; further: potency means the concentration at half of the fitted maximal effect
# How it was run: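 Tet-on ROR gamma CHO cells (1,000/well) were plated 4 hr, given compounds in DMSO for 2 hr at 37 C, then induced with 1 uM final doxycycline for 16 hr. Viability was read as ATP by CellTiter-Glo luminescence after 30 min.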
# [6] = biological target: Nuclear receptor ROR-gamma (Homo sapiens) (UniProt P51449); experiment: qHTS assay to identify small molecule antagonists of the retinoid-related orphan receptor gamma (ROR-gamma) signaling pathway (AID 1159521; further: nearly all actives have a fitted effect of over 50% in size; further: potency means the concentration at half of the fitted maximal effect)
# How it was run: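 Decreased RORE-driven luciferase luminescence indicates antagonism. Tet-on RORγ CHO cells received compound, then 1 uM final doxycycline 2 h later; signal read after 16 h incubation.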
# [7] = qHTS assay to identify small molecule agonists of the AP-1 signaling pathway - cell viability counter screen (AID 1159525; calls by dose curve; further: nearly all actives have a fitted effect of over 55% in size; further: potency means the concentration at half of the fitted maximal effect)
# How it was run: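 Each titration point was normalised to DMSO and tetra n-octyl ammonium bromide controls. The read was Cell Titer Glo luminescence after 30 min at RT, following 5 h compound exposure of ME-180 AP-1-bla cells at 37 °C.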
# [8] = qHTS assay to identify small molecule agonists of the AP-1 signaling pathway (AID 1159526; calls by dose curve)
# [9] = qHTS assay to identify small molecule agonists of the RXR signaling pathway - cell viability counter screen (AID 1159529); further: nearly all actives have a fitted effect of over 50% in size; further: potency means the concentration at half of the fitted maximal effect
# How it was run: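 In this parallel viability measure, GeneBLAzer RXR-alpha HEK 293T cells (2% charcoal-stripped FBS) were given a 5 hr preincubation, treated with compounds 16 hr at 37 C, and read by CellTiter-Glo luminescence.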
# [10] = qHTS assay to identify small molecule antagonists of the retinoid acid receptor (RAR) signaling pathway - cell viability counter screen (AID 1159551); further: nearly all actives have a fitted effect of over 35% in size; further: potency means the concentration at half of the fitted maximal effect
# How it was run: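 Viability of C3RL4 cells is quantified from ATP by luminescence after 6 h treatment at 37 C with compounds and 1 uM retinol.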
# [11] = qHTS assay to identify small molecule antagonists of the estrogen related receptor (ERR) signaling pathway from Tox21 library - cell viability counter screen (AID 1224834); further: nearly all actives have a fitted effect of over 30% in size; further: potency means the concentration at half of the fitted maximal effect
# How it was run: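 In this quantitative HTS format, ERR cells receive compounds in DMSO and are incubated for 17.5 h at 37 C. Live-cell protease activity is then detected with CellTiter-Fluor.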
# [12] = biological target: Retinoic acid receptor RXR-alpha (Homo sapiens) (UniProt P19793); experiment: qHTS assay to identify small molecule agonists of the RXR signaling pathway (AID 1159527; calls by dose curve; further: nearly all actives have a fitted effect of over 35% in size; further: potency means the concentration at half of the fitted maximal effect)
# How it was run: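 16 hr incubation of compound-treated RXR-alpha-UAS-bla HEK 293T cells (2% charcoal-stripped FBS, 37 C) preceded a 2 hr room-temperature LiveBLAzer FRET substrate step and blue/green fluorescence measurement.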
# [13] = qHTS assay to identify small molecule agonists of the retinoic acid receptor (RAR) signaling pathway (AID 1159553)
# How it was run: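 Compounds dissolved in DMSO were pinned onto C3RL4 cells seeded the previous day, and plates were held 6 hr at 37 C. RARE-driven luciferase output was then read by luminescence.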
# [14] = qHTS assay to identify small molecule antagonists of the retinoic acid receptor (RAR) signaling pathway (AID 1159552)
# How it was run: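 C3RL4 RARE-luc cells, overnight plating; retinol 1 uM final added right after compound; 6 hr 37 C; luciferase read at 30 min RT.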
# Sequence of Retinoic acid receptor RXR-alpha (Homo sapiens) (P19793 whole entry, looked up): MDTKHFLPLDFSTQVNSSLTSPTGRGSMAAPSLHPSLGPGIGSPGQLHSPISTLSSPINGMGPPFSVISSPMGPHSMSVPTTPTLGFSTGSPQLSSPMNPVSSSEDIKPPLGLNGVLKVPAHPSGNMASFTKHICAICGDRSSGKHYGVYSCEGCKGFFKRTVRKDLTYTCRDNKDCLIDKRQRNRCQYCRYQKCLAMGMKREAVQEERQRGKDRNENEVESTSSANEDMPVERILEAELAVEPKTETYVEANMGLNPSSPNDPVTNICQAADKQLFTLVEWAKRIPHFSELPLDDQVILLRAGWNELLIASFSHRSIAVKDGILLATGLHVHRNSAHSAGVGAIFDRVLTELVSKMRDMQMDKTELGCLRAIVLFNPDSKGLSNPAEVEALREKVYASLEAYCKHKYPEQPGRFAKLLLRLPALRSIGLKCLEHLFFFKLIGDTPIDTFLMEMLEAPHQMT
SMILES,Potency [1],Potency [2],outcome [3],Potency [4],Potency [5],Potency [6],Potency [7],Potency [8],Potency [9],Potency [10],Potency [11],Potency [12],Potency [13],Potency [14]
O=C(O)c1nc(Cl)ccc1Cl,inactive,inactive,inactive,inactive,inactive,inactive,inactive,inactive,inactive,inactive,inactive,–,–,–
CCCC[n+]1ccccc1,inactive,inactive,inactive,inactive,inactive,inactive,inactive,inactive,inactive,inactive,inactive,inactive,inactive,–
O=c1nc(O)n(Cl)c(=O)n1Cl,inactive,inactive,inactive,inactive,inactive,inactive,inactive,inactive,inactive,inactive,inactive,–,–,–
CCCn1cc[n+](C)c1,inactive,inactive,inactive,inactive,inactive,inactive,inactive,inactive,inactive,inactive,inactive,–,–,–
CC[N+]1(C)CCCC1,inactive,inactive,inactive,inactive,inactive,inactive,inactive,inactive,inactive,inactive,inactive,–,–,–
CCCCCCCCCCn1cc[n+](C)c1,–,inactive,–,–,inactive,7.73 µM (active) [middle of 5 runs],inactive,inactive,inactive,inactive,inactive and 8.62 µM (active),–,–,–
CCCCn1cc[n+](C)c1C,inactive,inactive,inactive,inactive,inactive,–,inactive,inactive,inactive,inactive,inactive,inactive,–,–
CNC,inactive,inactive,inactive,inactive,inactive,inactive,inactive,inactive,inactive,inactive,inactive,–,–,–
CCCCCCCCCCCCCC[P+](CCCCCC)(CCCCCC)CCCCCC,19.6 µM (active) and 17.5 µM (active),19.6 µM (active) and 24.7 µM (active) and inactive,inactive,31 µM (active) and 27.8 µM (active) and inactive,9.73 µM (active) and 19.5 µM (active),–,11 µM (active) and 19.7 µM (active) and inactive,inactive,8.75 µM (active) and 15.6 µM (active),27.4 µM (active) and 27.5 µM (active) and inactive,17.3 µM (active) and 24.5 µM (active),–,–,–
CC(=O)O,inactive,inactive,inactive,inactive,inactive,–,inactive,inactive,inactive,inactive,inactive,–,–,–
CCCC[N+]1(C)CCCC1,inactive,inactive,inactive,inactive,inactive,inactive,inactive,inactive,inactive,inactive,inactive,–,–,–
C=CCOC(Cn1ccnc1)c1ccc(Cl)cc1Cl (stereo unspecified),inactive,inactive,–,inactive,inactive,21.8 µM (active) and 29.8 µM (active),inactive,–,inactive,inactive,30.7 µM (active) and 48.6 µM (active) and 29.8 µM (active),–,–,–
CC(=O)[O][Hg][c]1ccccc1,1.37 µM (active) and 2.19 µM (active) and 2.39 µM (active),485 nM (active) and 549 nM (active) and 1.34 µM (active),–,485 nM (active) and 692 nM (active) and 2.13 µM (active),304 nM (active) and 969 nM (active) and 422 nM (active),429 nM (active) and 545 nM (active) and 750 nM (active),1.37 µM (active) and 2.45 µM (active) and 4.25 µM (active),–,1.72 µM (active) and 1.95 µM (active) and 2.39 µM (active),5.4 µM (active) and 13.7 µM (active) and 16.8 µM (active),2.41 µM (active) and 3.86 µM (active) and 7.5 µM (active),–,–,1.92 µM (active) and 1.54 µM (active) and 2.11 µM (active)
N#CS,inactive,inactive,inactive,inactive,inactive,–,inactive,inactive,inactive,inactive,inactive,–,–,–
O=S(=O)(O)O,inactive,inactive,inactive,inactive,inactive,–,inactive,inactive,inactive,inactive,inactive,–,–,–
O=[N+]([O-])O,inactive,inactive,inactive,inactive,inactive,–,inactive,inactive,inactive,inactive,inactive,inactive and 21.9 µM (active),inactive,–
O=C(O)c1ccccc1O,inactive,inactive,inactive,inactive,inactive,–,inactive,inactive,inactive,inactive,inactive,–,inactive,–
C[N+](C)(C)Cc1ccccc1,inactive,inactive,inactive,inactive,inactive,inactive,inactive,inactive,inactive,inactive,inactive,–,–,–
